Laboratory results from ChEMBL document CHEMBL1961873, “Compounds: GSK PKIS; Assays: Nanosyn kinase panel” (2012).

What was measured:
[1] = molecular target: Sphingosine kinase 1 (Homo sapiens) (UniProt Q9NYA1); conditions: at 1 µM;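 note: mean SPHK1 inhibition value reported from the GSK PKIS kinase panel screen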
[2] = molecular target: T1, Sphingosine kinase 2 (Homo sapiens) (UniProt Q9NRA0); conditions: at 0.1 µM
T1 sequence (whole entry): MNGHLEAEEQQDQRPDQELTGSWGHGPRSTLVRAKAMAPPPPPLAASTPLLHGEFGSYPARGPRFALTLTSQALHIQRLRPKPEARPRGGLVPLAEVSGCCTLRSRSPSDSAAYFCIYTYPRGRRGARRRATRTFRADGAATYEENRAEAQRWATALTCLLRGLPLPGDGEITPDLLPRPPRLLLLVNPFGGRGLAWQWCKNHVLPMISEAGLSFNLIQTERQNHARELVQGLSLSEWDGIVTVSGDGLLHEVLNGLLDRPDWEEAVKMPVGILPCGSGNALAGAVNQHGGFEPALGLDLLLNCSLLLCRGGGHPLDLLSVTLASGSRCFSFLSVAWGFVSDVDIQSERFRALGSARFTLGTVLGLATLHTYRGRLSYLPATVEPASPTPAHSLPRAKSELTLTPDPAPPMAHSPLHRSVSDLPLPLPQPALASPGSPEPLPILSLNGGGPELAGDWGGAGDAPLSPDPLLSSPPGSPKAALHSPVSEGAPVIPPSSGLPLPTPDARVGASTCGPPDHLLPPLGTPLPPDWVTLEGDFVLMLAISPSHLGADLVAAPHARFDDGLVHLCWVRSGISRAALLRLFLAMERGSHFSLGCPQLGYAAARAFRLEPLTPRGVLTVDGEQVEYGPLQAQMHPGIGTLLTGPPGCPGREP

[3] = molecular target: T1, Sphingosine kinase 2 (Homo sapiens); conditions: at 1 µM
[4] = molecular target: Casein kinase II subunit alpha (Homo sapiens) (UniProt P68400); conditions: at 0.1 µM
[5] = molecular target: Casein kinase II subunit alpha (Homo sapiens) (UniProt P68400); conditions: at 1 µM
[6] = molecular target: T2, Inhibitor of nuclear factor kappa-B kinase subunit alpha (Homo sapiens) (UniProt O15111); conditions: at 0.1 µM
T2 sequence (whole entry): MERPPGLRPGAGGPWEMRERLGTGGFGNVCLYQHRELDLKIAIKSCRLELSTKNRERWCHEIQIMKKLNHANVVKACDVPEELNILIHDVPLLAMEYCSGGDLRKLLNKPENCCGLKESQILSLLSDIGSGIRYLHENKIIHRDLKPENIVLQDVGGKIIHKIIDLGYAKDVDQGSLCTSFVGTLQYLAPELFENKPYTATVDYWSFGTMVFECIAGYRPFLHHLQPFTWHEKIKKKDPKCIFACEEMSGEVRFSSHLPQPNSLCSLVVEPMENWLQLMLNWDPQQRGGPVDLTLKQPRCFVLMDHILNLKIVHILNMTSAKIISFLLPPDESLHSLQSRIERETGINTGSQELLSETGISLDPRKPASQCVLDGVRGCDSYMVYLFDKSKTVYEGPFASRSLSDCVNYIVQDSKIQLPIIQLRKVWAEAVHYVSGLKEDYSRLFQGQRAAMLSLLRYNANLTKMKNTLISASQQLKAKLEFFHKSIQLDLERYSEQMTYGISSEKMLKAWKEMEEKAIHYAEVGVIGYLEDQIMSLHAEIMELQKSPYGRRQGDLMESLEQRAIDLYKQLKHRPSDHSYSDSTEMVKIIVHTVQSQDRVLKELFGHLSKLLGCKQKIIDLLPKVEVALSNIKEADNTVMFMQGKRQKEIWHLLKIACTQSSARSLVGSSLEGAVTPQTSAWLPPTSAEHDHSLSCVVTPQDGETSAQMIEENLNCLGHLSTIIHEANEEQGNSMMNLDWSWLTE

[7] = molecular target: T2, Inhibitor of nuclear factor kappa-B kinase subunit alpha (Homo sapiens); conditions: at 1 µM
[8] = molecular target: T3, Inhibitor of nuclear factor kappa-B kinase subunit beta (Homo sapiens) (UniProt O14920); conditions: at 0.1 µM
T3 sequence (whole entry): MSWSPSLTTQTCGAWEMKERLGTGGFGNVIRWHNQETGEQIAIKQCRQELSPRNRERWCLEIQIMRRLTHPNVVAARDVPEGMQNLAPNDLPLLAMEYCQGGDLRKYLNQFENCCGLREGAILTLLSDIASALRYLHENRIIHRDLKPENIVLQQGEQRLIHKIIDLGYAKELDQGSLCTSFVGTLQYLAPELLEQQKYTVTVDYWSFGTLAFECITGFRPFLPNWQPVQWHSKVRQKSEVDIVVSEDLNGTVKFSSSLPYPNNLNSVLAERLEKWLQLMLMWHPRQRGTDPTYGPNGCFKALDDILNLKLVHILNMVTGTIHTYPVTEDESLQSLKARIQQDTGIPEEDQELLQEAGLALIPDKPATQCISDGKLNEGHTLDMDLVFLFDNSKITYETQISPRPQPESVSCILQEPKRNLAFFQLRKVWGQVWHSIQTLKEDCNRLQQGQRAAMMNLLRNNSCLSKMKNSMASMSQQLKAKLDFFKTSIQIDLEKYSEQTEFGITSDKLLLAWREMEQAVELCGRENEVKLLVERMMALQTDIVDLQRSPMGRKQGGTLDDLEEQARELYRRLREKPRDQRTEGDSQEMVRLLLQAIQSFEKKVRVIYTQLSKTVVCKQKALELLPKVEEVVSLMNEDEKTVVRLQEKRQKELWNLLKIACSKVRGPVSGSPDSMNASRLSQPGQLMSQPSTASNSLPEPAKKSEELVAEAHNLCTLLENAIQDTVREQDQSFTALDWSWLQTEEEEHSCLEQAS

[9] = molecular target: T3, Inhibitor of nuclear factor kappa-B kinase subunit beta (Homo sapiens); conditions: at 1 µM
[10] = molecular target: T4, Inhibitor of nuclear factor kappa-B kinase subunit epsilon (Homo sapiens) (UniProt Q14164); conditions: at 0.1 µM
T4 sequence (whole entry): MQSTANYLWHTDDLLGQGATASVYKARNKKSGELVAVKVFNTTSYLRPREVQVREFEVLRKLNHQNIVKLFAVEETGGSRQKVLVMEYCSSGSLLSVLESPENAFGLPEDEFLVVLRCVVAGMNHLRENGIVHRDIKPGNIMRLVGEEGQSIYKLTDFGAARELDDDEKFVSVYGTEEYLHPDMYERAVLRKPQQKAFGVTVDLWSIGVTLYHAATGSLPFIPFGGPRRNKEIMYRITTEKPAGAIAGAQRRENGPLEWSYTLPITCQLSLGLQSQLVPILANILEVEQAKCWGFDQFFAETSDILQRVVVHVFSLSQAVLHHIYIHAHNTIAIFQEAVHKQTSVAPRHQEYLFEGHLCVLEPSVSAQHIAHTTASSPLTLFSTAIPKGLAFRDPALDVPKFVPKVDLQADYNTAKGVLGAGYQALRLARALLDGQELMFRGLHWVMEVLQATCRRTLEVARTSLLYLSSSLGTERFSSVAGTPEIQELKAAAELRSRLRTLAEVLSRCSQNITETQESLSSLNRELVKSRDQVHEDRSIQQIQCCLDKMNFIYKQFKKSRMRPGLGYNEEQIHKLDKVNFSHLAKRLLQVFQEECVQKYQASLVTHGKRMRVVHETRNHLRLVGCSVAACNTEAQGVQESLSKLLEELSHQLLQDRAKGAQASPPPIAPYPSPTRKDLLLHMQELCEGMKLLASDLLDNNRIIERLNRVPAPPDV

[11] = molecular target: T4, Inhibitor of nuclear factor kappa-B kinase subunit epsilon (Homo sapiens); conditions: at 1 µM
[12] = molecular target: T5, Serine/threonine-protein kinase Nek1 (Homo sapiens) (UniProt Q96PY6); conditions: at 0.1 µM
T5 sequence (whole entry): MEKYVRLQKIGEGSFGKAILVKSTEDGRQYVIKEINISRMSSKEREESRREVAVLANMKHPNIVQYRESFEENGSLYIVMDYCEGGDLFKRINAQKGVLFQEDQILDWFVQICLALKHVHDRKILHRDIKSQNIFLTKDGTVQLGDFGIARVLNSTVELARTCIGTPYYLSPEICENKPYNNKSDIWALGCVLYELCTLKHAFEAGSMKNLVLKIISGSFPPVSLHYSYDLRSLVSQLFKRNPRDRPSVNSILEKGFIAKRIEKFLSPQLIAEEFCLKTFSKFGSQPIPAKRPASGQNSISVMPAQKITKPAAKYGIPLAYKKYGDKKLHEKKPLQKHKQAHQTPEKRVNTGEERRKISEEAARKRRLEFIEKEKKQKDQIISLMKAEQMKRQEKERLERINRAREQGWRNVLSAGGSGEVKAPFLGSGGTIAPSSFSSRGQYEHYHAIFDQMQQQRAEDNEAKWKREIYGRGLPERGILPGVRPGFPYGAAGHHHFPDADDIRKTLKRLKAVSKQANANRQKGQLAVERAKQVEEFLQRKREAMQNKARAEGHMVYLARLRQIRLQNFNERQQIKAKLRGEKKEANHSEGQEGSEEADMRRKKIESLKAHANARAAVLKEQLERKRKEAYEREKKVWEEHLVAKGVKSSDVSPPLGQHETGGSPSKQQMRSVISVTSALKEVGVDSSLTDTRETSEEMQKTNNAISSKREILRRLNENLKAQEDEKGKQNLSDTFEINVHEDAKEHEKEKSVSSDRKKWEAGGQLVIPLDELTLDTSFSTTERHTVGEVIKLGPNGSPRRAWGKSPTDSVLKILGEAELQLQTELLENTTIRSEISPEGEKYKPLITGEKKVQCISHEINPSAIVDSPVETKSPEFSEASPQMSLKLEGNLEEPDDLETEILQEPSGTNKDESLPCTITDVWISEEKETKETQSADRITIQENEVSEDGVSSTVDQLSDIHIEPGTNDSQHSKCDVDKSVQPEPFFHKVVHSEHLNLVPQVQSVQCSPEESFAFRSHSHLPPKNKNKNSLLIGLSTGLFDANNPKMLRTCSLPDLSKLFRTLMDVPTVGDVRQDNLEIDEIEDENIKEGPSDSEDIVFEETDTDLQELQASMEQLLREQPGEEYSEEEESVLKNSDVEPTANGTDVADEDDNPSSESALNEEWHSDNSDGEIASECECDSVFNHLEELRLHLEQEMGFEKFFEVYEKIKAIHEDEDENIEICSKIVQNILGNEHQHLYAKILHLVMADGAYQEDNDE

[13] = molecular target: T5, Serine/threonine-protein kinase Nek1 (Homo sapiens); conditions: at 1 µM
[14] = molecular target: T6, Serine/threonine-protein kinase Nek2 (Homo sapiens) (UniProt P51955); conditions: at 0.1 µM
T6 sequence (whole entry): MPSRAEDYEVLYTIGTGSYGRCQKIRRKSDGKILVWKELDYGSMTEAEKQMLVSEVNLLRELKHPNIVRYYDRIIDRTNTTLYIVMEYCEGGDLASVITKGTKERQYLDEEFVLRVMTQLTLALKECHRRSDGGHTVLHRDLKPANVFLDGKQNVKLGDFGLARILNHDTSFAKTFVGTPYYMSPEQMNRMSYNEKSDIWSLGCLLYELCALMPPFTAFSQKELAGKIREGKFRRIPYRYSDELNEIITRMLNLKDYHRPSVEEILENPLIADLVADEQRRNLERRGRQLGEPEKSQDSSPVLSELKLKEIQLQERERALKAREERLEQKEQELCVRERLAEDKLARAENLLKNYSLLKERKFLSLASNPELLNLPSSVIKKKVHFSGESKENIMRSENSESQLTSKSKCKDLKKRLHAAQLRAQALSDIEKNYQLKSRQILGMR

[15] = molecular target: T6, Serine/threonine-protein kinase Nek2 (Homo sapiens); conditions: at 1 µM
[16] = molecular target: Serine/threonine-protein kinase Nek6 (Homo sapiens) (UniProt Q9HC98); conditions: at 0.1 µM
[17] = molecular target: Serine/threonine-protein kinase Nek6 (Homo sapiens) (UniProt Q9HC98); conditions: at 1 µM
[18] = molecular target: Serine/threonine-protein kinase Nek7 (Homo sapiens) (UniProt Q8TDX7); conditions: at 0.1 µM
[19] = molecular target: Serine/threonine-protein kinase Nek7 (Homo sapiens) (UniProt Q8TDX7); conditions: at 1 µM
[20] = molecular target: T7, Serine/threonine-protein kinase Nek9 (Homo sapiens) (UniProt Q8TD19); conditions: at 0.1 µM;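 note: reported value is the mean percent inhibition of NEK9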
T7 sequence (whole entry): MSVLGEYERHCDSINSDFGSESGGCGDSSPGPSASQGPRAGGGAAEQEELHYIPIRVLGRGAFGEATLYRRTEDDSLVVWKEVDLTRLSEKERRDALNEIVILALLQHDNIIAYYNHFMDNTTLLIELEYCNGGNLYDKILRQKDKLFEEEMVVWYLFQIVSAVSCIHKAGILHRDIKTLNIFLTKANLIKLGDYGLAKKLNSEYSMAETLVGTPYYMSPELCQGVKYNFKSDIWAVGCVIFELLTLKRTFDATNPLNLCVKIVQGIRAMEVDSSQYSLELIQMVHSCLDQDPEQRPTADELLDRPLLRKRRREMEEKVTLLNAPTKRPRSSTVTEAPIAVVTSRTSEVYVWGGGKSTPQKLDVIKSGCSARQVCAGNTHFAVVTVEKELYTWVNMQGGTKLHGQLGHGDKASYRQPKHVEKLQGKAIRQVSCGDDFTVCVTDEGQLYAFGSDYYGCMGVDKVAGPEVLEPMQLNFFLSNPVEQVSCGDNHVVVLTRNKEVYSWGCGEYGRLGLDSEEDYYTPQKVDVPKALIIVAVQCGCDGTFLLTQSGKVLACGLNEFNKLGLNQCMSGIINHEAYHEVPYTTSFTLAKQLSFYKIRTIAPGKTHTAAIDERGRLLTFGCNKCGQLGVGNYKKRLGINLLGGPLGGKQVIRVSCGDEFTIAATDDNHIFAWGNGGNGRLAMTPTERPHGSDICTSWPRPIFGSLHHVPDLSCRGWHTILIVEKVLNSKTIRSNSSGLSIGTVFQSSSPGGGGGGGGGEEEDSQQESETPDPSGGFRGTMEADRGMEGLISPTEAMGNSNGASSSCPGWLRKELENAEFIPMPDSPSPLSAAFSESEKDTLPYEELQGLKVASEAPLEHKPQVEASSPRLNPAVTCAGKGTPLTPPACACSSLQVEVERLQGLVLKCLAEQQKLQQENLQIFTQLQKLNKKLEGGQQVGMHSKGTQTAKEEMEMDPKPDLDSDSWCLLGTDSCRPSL

Sequence of Casein kinase II subunit alpha (Homo sapiens) (P68400 whole entry, looked up): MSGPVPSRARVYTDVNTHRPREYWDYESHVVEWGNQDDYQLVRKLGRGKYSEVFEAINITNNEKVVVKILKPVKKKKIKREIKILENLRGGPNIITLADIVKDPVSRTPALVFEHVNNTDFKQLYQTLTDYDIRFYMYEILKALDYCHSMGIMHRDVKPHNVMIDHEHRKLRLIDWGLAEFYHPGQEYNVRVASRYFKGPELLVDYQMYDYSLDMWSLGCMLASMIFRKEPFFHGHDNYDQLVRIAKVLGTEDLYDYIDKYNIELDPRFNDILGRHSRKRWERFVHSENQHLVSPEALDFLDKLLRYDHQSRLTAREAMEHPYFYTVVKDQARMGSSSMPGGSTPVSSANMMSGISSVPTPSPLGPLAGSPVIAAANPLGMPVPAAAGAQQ
Sequence of Serine/threonine-protein kinase Nek6 (Homo sapiens) (Q9HC98 whole entry): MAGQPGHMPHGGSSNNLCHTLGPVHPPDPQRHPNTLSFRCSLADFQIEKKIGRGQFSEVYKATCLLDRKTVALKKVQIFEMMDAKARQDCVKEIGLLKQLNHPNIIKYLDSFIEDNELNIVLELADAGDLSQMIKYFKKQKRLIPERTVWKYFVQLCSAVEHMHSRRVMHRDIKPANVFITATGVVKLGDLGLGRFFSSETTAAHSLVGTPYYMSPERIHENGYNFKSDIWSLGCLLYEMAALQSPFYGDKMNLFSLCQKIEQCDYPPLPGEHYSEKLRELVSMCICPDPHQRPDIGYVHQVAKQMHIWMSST
Sequence of Serine/threonine-protein kinase Nek7 (Homo sapiens) (Q8TDX7 whole entry, looked up): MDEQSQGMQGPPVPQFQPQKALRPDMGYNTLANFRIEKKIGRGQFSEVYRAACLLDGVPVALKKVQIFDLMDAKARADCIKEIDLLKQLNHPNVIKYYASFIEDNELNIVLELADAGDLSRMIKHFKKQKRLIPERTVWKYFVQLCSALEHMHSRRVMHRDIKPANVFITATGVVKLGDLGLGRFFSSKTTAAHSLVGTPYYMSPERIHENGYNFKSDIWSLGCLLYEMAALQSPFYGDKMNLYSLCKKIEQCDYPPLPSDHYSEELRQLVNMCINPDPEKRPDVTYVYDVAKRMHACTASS
Sequence of Sphingosine kinase 1 (Homo sapiens) (Q9NYA1 whole entry): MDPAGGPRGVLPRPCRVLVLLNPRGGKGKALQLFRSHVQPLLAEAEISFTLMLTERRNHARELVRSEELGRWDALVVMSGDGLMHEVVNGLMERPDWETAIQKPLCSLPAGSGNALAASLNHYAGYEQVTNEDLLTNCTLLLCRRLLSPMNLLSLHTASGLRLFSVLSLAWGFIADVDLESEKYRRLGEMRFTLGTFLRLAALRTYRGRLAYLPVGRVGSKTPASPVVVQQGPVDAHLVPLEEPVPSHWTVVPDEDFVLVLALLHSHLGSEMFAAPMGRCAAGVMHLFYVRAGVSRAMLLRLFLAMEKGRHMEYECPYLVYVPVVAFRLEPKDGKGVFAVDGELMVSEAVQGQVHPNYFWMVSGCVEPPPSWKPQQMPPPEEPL

Row | Compound | inhibition [1] [%] | inhibition [2] [%] | inhibition [3] [%] | inhibition [4] [%] | inhibition [5] [%] | inhibition [6] [%] | inhibition [7] [%] | inhibition [8] [%] | inhibition [9] [%] | inhibition [10] [%] | inhibition [11] [%] | inhibition [12] [%] | inhibition [13] [%] | inhibition [14] [%] | inhibition [15] [%] | inhibition [16] [%] | inhibition [17] [%] | inhibition [18] [%] | inhibition [19] [%] | inhibition [20] [%]
1 | O=C1NC(=O)C(N2CCc3ccccc32)=C1c1ccc(Cl)cc1 | 2.74 | 0.69 | 0.87 | 1.59 | -1.39 | 5.45 | 4.39 | 5.07 | 4.89 | 3.79 | 3.58 | 3.18 | 2.69 | 6.49 | 7.76 | -0.04 | -0.02 | 6.9 | 4.24 | 5.67
2 | CC1=C(C(=O)Nc2ccc3[nH]ncc3c2)C(c2ccc3ccccc3c2)CC(=O)N1 (stereo not given) | 0 | 0.52 | 0.65 | 3.48 | 6.51 | -1.96 | 1.55 | 1.45 | 0.58 | 3.14 | 3.81 | 1.66 | 2.46 | 2.88 | 2.9 | -0.05 | 2.48 | 0.42 | 1.79 | 3.14
